According to article PMC4336329 (PLoS ONE, 2015):
Hit rate of the full screen: of about 310,000 compounds, about 2,200 (0.71%) showed an effect of 50% or more. The effect is printed as a negative number. Only a selection was taken, and strong results are over-represented in it overall.

biological target: human ether-à-go-go-related gene (hERG) potassium channel (human, UniProt Q12809); assay: primary screen, population patch clamp on CHO cells stably expressing hERG; higher = less effect of the substance
Sequence (Q12809 whole entry, looked up): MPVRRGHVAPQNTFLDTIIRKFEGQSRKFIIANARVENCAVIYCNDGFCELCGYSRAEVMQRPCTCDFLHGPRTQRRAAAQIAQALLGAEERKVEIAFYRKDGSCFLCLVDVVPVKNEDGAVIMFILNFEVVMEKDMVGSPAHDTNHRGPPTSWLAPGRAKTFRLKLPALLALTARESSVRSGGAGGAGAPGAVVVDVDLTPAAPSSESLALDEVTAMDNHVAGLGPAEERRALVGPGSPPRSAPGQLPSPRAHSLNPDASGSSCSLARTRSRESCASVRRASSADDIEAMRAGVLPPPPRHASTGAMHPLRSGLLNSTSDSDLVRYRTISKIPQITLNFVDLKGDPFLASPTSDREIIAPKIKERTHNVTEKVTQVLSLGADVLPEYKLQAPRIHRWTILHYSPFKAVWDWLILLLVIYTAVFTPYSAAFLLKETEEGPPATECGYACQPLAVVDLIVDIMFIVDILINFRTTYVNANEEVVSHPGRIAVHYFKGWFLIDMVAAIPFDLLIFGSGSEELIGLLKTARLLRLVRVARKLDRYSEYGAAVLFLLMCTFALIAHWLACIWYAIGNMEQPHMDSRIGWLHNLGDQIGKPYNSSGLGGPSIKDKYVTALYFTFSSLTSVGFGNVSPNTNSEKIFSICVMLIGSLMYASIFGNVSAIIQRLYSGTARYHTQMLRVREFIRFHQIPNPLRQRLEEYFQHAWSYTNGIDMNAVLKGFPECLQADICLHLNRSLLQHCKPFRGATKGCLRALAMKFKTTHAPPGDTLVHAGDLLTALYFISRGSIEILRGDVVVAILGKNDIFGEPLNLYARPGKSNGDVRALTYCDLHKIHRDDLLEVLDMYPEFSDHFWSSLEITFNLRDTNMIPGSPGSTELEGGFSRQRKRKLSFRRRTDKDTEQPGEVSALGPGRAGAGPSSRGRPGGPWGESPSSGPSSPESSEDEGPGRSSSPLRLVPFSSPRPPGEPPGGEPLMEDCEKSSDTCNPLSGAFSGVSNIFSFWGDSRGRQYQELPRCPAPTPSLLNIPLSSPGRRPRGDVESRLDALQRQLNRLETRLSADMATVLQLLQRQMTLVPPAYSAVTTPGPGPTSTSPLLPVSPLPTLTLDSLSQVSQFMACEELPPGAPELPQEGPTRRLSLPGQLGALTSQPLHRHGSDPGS

SMILES | hERG current change (%, negative = inhibition) at 1uM [%]
COc1ccc(-c2nc(CN3CCCC(C(=O)NC4CCCC4)C3)c(C)o2)cc1 (stereo not drawn) | -53.5
CC(C)[C@H]1CN=C2N(CCNC(=O)CCC3CCCCC3)[C@H](Cc3ccc(O)cc3)CN21 | -2.53
Cc1cc(Br)c2nc3c(c(C(=O)O)c2c1)CCCCC3 | 7.18
COCCNC(=O)c1cccc(OC2CCN(Cc3ccc(F)cc3OC)CC2)c1 | 10.6
Cc1cccn2c(=O)c3cc(C(=O)NCCN4CCOCC4)c(=N)n(Cc4ccc(F)cc4)c3nc12 | -13.3
COc1ccc(CCc2nc(-c3cccs3)no2)cc1 | 5.28
O=C(CCS(=O)(=O)Cc1ccccc1)N1CCN(c2ccccc2)CC1 | -5.53
Cc1cc(-c2nn(-c3ccccc3F)cc2CN2CCC(O)CC2)c(C)s1 | -0.852
CCCCCNC(=O)[C@@H]1CSC2c3ccccc3C(=O)N21 (stereo partly drawn) | 14
Cl.ClCCN1CCN(c2ccnc3cc(Cl)ccc23)CC1 | 7.03
CCc1nnc(NC(=O)c2cc(S(=O)(=O)N3CCCCC3)ccc2C)s1 | 1.93
O=C(NCCN1CCN(C(=O)c2cc3ccccc3oc2=O)CC1)c1cc2ccccc2oc1=O | -0.615
O=C(NCc1ccc(C(=O)N2CCC3(CC2)OCCO3)cc1)c1ccc2c(c1)OCO2 | 5.42
CNc1nc(C)nc(-n2nc(C)cc2C)n1 | 9.5
COC(=O)c1cc(Br)c(=O)n(Cc2ccc(OC)c(OC)c2)c1 | 16.7
COc1ccc(CN2CCCC(C(=O)c3ccc(SC)cc3)C2)cc1Cn1cccn1 (stereo not drawn) | -68.5
Cc1ccc(CNC(=O)CSc2nc3ccccc3c(=O)n2CCCO)cc1 | -51.3
CN1C2CCC1CC(N(CCc1ccccc1)C(=O)c1ccc(Cl)cc1)C2.Cl (stereo not drawn) | -78.8
Clc1ccc(C[n+]2c(-c3ccccc3)cc(-c3ccccc3)cc2-c2ccccc2)cc1.[O-][Cl+3]([O-])([O-])[O-] | -25.5
Cc1occc1C(=O)NC1CCCN(Cc2ccc(CC(C)C)cc2)C1 (stereo not drawn) | 6.64
COc1ccc(NC(=O)c2ccc(-n3cccn3)nc2)c(OC)c1 | 17.4

SMILES | hERG current change (%, negative = inhibition) at 1uM [%]
Cl.O=[N+]([O-])c1ccc(CN2CCN(c3ccc4ccccc4n3)CC2)cc1 | -1.76
CCOc1ccc(NC(=O)CN2CCN(CC(=O)c3ccc(OC)c(OC)c3)CC2)cc1 | -56.3
CCCCS(=O)(=O)N1CCC(C(=O)Oc2ccc(Cl)cc2)CC1 | 17.9
CCC(=O)N1CCc2cc(S(=O)(=O)NC(C(=O)NCc3ccc(C)cc3)C(C)C)ccc21 (stereo not drawn) | 1.57
O=S(=O)(Nc1cccc(-c2ccc(N3CCCCCC3)nn2)c1)c1cccc(F)c1 | 14.3
O=C1NN=COc2ccccc21 | 4.08
COc1ccc(CNCCC(c2ccccc2)c2ccc3c(c2)OCO3)cc1.Cl (stereo not drawn) | -68.7
Cc1c(CCOC(=O)c2ccc([N+](=O)[O-])cc2)sc[n+]1CC(=O)c1ccccc1.[Br-] | -6.66
COc1cc(OC)c(C2=NOC(C(=O)N3CCN(C(=O)c4ccco4)CC3)C2)cc1Cl (stereo not drawn) | -12.8
Cc1c(O)ccc2c(CN3CCN(C/C=C/c4ccccc4)CC3)cc(=O)oc12 | -36.2
O=C(CCN1CCN(C/C=C/c2ccccc2)CC1)Nc1cccc(F)c1 | -62.6
CCCCn1c(=N)n(CC(O)c2ccccc2)c2ccccc21.Cl (stereo not drawn) | -36.7
CC(=O)Nc1ccc(S(=O)(=O)Nc2ccc(S(=O)(=O)Nc3ncccn3)cc2)cc1 | 8.81
COc1ccccc1C(=O)Nc1ccc2nc3n(c(=O)c2c1)CCCC3 | -2.02
CCc1ccc(CNC(=O)Cn2nc(-c3ccccc3)ccc2=O)cc1 | 8.46
CN(C)S(=O)(=O)Oc1ccsc1C(=O)Nc1ccccc1Cl | 5.7
Cl.O=C(NCCCn1ccnc1)c1ccc(N2CCCCCC2)c([N+](=O)[O-])c1 | -51.6
CCOC(=O)CSc1nc2ccccc2c(=O)n1CC | -1.18
CNC(=O)Cn1ncc2c3ccccc3n(C)c2c1=O | 13.1
CCn1c(CNC(=O)c2ccc(OC)c(OC)c2)nnc1SCC(=O)Nc1ccc(OC)cc1 | 6.99
CCCCCn1c(=N)n(CC(O)COc2ccccc2OC)c2ccccc21.Cl (stereo not drawn) | -86.3

SMILES | hERG current change (%, negative = inhibition) at 1uM [%]
CC1(c2ccc(OC(F)F)cc2)NC(=O)N(CC(=O)Nc2ccc(OC(F)F)cc2)C1=O (stereo not drawn) | -100
C/C(Cl)=C/Cn1c(SCC(C)C)nc2c1c(=O)[nH]c(=O)n2C | 10
Br.CCn1c2c(c(=N)c3c1CCC3)CCC2 | 6.51
CC(=O)c1c(N2CCN(c3ccccc3)CC2)nc(=S)n(-c2ccccc2)c1C | 2.93
Cl.O=C(CN1CCN(c2ccc(F)cc2)CC1)N1CCC(Cc2ccccc2)CC1 | -5.57
CNS(=O)(=O)c1cccc(C(=O)OCC(=O)c2cc3ccccc3o2)c1 | 21
Cc1ccc(CNC(=O)c2cc3c(=O)n4ccccc4nc3n(Cc3ccco3)c2=N)cc1 | -38.1
C=Cc1ccc(Cn2c(=O)n(C)c(=O)c3sccc32)cc1 | 12.4
CC(C)N1CCN(Cc2cccn2-c2ccccn2)CC1CCO (stereo not drawn) | -16
CCOCCCNC(c1ccccc1)c1ccncc1 (stereo not drawn) | 15.3
CN(CC(=O)NCc1ccccc1)Cc1ccc(Cl)cc1 | 2.36
Cc1ccc(C(=O)c2cc(Br)ccc2N)cc1 | 12.5
CCOC(=O)n1c(=O)n(Cc2ccccc2Cl)c2ccccc21 | 10.3
COC(=O)c1[nH]c2ccccc2c1NC(=O)CN1CCCCCC1 | -3.6
C=Cc1ccc(COC(=O)c2cn(CC)c3nc(C)ccc3c2=O)cc1 | -21
OCCC1CN(Cc2nc3ccccc3s2)CCN1CCc1ccccc1 (stereo not drawn) | -58.3
COC(=O)c1[nH]c2ccc(C)cc2c1NC(=O)CCN1CCN(Cc2ccc3c(c2)OCO3)CC1 | -33
COc1ccc([N+](=O)[O-])cc1NS(=O)(=O)c1ccc(Cl)c(C(=O)Nc2sc3c(c2C#N)CCCCC3)c1 | 17.4
CC1CCCCC12NC(=O)N(CC(=O)Nc1ccc(N3CCOCC3)cc1)C2=O (stereo not drawn) | 4.35
CCSc1nnc(NC(=O)Nc2cccc(C)c2)s1 | 12.2
COC(=O)c1cc(Br)c(=O)n(-c2ccc(OC)cc2)c1 | 5.39

SMILES | hERG current change (%, negative = inhibition) at 1uM [%]
COCc1cc(CN2CCN(Cc3ccsc3)C(CCO)C2)ccc1OC (stereo not drawn) | -56.6
CCC(CC)NC(=O)Nc1ccccc1C | 11.5
Cc1cccn2c(=O)c3cc(C(=O)NCCN4CCOCC4)c(=N)n(Cc4cccnc4)c3nc12 | 9.95
Cc1ccc(C(=O)OCC(=O)Nc2ccc(S(N)(=O)=O)cc2)c(O)c1 | 7.79
N=C(N)Cc1ccccc1Sc1ccccc1.O=C(O)/C=C\C(=O)O | 5.87
COC(=O)c1ccc(COc2ccc(/C=N/NC(=O)C(=O)Nc3ccc(OC)cc3)cc2OC)o1 | 9.15
Cc1ccc(NCc2nnc(SCc3ccc(C#N)cc3)n2Cc2ccco2)c(C)c1 | -54.9
O=C(CN(Cc1ccccc1Cl)C(=O)CN1C(=O)CSc2ccccc21)NC1CC1 | -30.7
Cc1cc(N2CCN(C)CC2)n2cc(-c3ccc(F)cc3)nc2n1 | -89.8
O=c1c2ccccc2cnn1Cc1nnc(-c2cccs2)o1 | 13.7
Cc1nc2ccc([N+](=O)[O-])cc2c(=O)n1Cc1ccc(F)cc1 | -9.51
CCCN(CCC)C(=O)Nc1cc(Cl)ccc1OC | 14.4
CCCCCn1c2c(c(=N)c3ccccc31)CCC2.I | -61.5
Cc1ccc(C)c(-n2ccnc2SCC(=O)O)c1 | 14.4
COc1ccc(C(=O)N2CCN(CCNC(=O)C(=O)Nc3ccc(Br)cc3)CC2)cc1 | -25.2
OCCC1CN(C2CCC2)CCN1Cc1ccc(F)c(F)c1 (stereo not drawn) | 12.1
N#Cc1ccc(NC(=O)COC(=O)CSc2nnc(-c3ccc(Cl)cc3)o2)cc1 | 6.91
O=C(COC(=O)C1(c2ccc(F)cc2)CCCC1)Nc1ncc(C(F)(F)F)cc1Cl | 2.97
COc1cc(N/C(N)=N/c2nc(C)cc(C)n2)c(OC)cc1Cl | -17.2
CC(C)C(=O)NC(NC(=S)Nc1ccc(S(N)(=O)=O)cc1)C(Cl)(Cl)Cl (stereo not drawn) | 12.7
CCCOc1ccc(C(=O)N2CCN(c3ccc(NC(=O)CC)cc3Cl)CC2)cc1 | -58.7
